High-throughput results from PubChem.
ELG1 DNA repair – qHTS screen for small molecules that inhibit ELG1-dependent DNA repair in human embryonic kidney (HEK293T) cells expressing luciferase-tagged ELG1 | 330,000 tested, 2.3% active | Potency, µM (titrated, usually from 46.1 µM), without a hit: top-dose activity change, negative = inhibition, hits mostly inhibitors | HEK293T ELG1-luciferase reporter, luminescence, 16 h; DNA damage induced by 5-fluorouridine; further: potency means the concentration at half of the fitted maximal effect; on the % scale 0 is the no-effect control and ±100 the full control effect; nearly all actives have a fitted effect of over 55% in size
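Overnight (16 hr) co-exposure of 2,000 cells/well to 5-fluorouridine and compound at 37 °C preceded detection. Luciferase was quantified via ONE-Glo luminescence; loss of signal denotes inhibition.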
TRPV1 ag – HTS Assay for Compounds that Act as Agonists of the Vanilloid Receptor 1 | Transient receptor potential cation channel subfamily V member 1 (Homo sapiens), Q8NER1 | TRPV1-expressing cells, Fluo-8 calcium influx, agonist mode | activation, % at 8.33 µM | 320,000 tested, 0.19% active; in the data active means activation above about 80%; inconclusive means between about 30% and that limit; further: 0% is about no effect
Target sequence (Q8NER1 whole entry, looked up): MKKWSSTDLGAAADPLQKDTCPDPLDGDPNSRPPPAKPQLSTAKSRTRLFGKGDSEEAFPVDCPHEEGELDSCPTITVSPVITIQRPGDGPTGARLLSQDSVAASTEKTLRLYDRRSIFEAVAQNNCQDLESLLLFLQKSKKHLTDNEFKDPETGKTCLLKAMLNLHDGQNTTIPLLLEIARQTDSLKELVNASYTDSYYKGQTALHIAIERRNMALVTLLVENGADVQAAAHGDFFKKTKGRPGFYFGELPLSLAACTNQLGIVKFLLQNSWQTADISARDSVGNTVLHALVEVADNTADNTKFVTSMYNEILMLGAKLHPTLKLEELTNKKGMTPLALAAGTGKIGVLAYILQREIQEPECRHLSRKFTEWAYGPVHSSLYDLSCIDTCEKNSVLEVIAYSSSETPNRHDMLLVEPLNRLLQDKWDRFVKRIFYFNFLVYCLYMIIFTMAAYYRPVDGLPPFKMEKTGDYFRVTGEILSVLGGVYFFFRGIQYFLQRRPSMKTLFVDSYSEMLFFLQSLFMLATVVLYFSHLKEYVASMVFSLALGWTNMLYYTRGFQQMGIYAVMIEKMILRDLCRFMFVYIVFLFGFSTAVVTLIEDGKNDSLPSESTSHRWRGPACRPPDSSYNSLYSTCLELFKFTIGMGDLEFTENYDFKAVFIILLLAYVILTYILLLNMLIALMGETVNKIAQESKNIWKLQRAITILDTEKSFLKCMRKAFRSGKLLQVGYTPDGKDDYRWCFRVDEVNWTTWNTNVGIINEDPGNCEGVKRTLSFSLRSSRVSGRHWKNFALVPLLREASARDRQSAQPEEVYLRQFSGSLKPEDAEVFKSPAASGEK
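TRPV1-expressing cells were cultured overnight at 35.5C and loaded with Fluo-8 calcium dye for 40 to 90 min at room temperature. After a 10 s baseline, compound was added and calcium influx was read kinetically for 3 min (ex 480/em 520 nm).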
Giardia kill – Small Molecules that selectively kill Giardia lamblia: qHTS; Giardia lamblia trophozoite viability; activity change, % at 7.66 µM, hits read low; 340,000 tested, 0.15% active; AID 540267, 2011; in the data active means activity change below about -80%; inconclusive means between about -30% and that limit;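 further: parasites exposed to compound for two days anaerobically before the ATP read; on the % scale 0 is the no-effect control and ±100 the full control effect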
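Each well holds 100 Giardia trophozoites and compound. After two days (48 hrs) at 37 deg C in anaerobic conditions, ATP is quantified by luminescence.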
FUS yeast rescue – qHTS for Suppressors of FUS Proteinopathy: Primary screen using FUS-linked yeast assay; Potency, µM (top dose mostly 76.6 µM), usual class: activators; S. cerevisiae FUS-expressing, growth rescue, OD600, 24 h; 390,000 tested, 0.24% active;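 further: potency means the concentration at half of the fitted maximal effect; plate controls were DMSO vehicle for no effect and reference control for full effect; nearly all actives have a fitted effect of over 55% in size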
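Steps: raffinose overnight preculture; dilution to OD 0.005 in 2% galactose minimal medium; compound addition (concentration series); 24hr at 30C, 99% humidity; absorbance read at 600 nm.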
TRPV1 potentiator – HTS Assay for Compounds that Act as Potentiators of the Vanilloid Receptor 1; Transient receptor potential cation channel subfamily V member 1 (Homo sapiens), Q8NER1; TRPV1-expressing cells, Fluo-8 calcium influx, capsaicin EC20 potentiation; potentiation, % at 8.33 µM; 320,000 tested, 0.02% active; in the data active means potentiation above about 80%; inconclusive means between about 30% and that limit; further: 0% is about no effect
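Cells expressing TRPV1 were dye-loaded with Fluo-8 and read kinetically: 10 s baseline, 3 min after compound (agonist portion), then 2 min after EC20 capsaicin (allosteric enhancer portion). Calcium-bound dye fluorescence at 480/520 nm.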
ELG1 FLuc counter – qHTS screen for small molecules that inhibit ELG1-dependent DNA repair: Hit Confirmation in Cell-Based Luciferin Assay. Potency, µM (titrated, usually from 46.1 µM), inactives show top-dose activity change, negative = inhibition, actives largely listed as inhibitors. cell-free firefly luciferase luminescence counter-screen, ViewLux. 350 tested, 3% active. shares compounds with ELG1 DNA repair; further: potency means the concentration at half of the fitted maximal effect; on the % scale 0 is the no-effect control and ±100 the full control effect
ELG1 Luc conf – HTS assay for small molecules that inhibit ELG1-dependent DNA repair in human embryonic kidney (HEK293T) cells expressing luciferase-tagged ELG1: Hit Confirmation. HEK293T ELG1-luciferase levels, luminescence; cells co-treated with 5-fluorouridine. shares compounds with ELG1 DNA repair. Potency, µM (top dose mostly 46.1 µM), for inactives: at the top dose activity change, negative = inhibition, hits mostly inhibitors. 670 tested, 68% active; further: potency means the concentration at half of the fitted maximal effect; on the % scale 0 is the no-effect control and ±100 the full control effect; nearly all actives have a fitted effect of over 55% in size
ELG1-Luc MMS – inhibits ELG1-dependent repair under MMS stimulation in HEK293T cells; shares compounds with ELG1 DNA repair; HEK293T luciferase-tagged ELG1 level, MMS stimulated; Potency, µM (doses to about 46.1 µM), for inactives: at the top dose activity change, negative = inhibition, actives largely listed as inhibitors; 670 tested, 53% active; AID 624249; further: potency means the concentration at half of the fitted maximal effect; on the % scale 0 is the no-effect control and ±100 the full control effect; nearly all actives have a fitted effect of over 60% in size
ELG1 5-FU – qHTS screen for small molecules that inhibit ELG1-dependent DNA repair: Hit Confirmation with 5FU Viability; shares compounds with ELG1 DNA repair; cell viability with 5-FU, ELG1-dependent repair; AID 624250, 2012; Potency, µM (top dose mostly 46.1 µM), inactives show at the highest dose activity change, negative = viability loss, actives largely listed as cytotoxic; 670 tested, under 10 active;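 further: ELG1-luc HEK293T cells cotreated with 5-fluorouridine at 10 µM final; potency means the concentration at half of the fitted maximal effect; viability measured 16 h after compound addition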
ELG1 MMS viab – qHTS screen for small molecules that inhibit ELG1-dependent DNA repair: Hit Confirmation with MMS Viability. shares compounds with ELG1 DNA repair. Cell viability with MMS, ELG1-dependent DNA repair. Potency, µM (titrated, usually from 46.1 µM), without a hit: at the highest dose activity change, negative = viability loss, actives largely listed as cytotoxic. 670 tested, 33% active. AID 624251, 2012;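 further: ELG1-luc HEK293T cells co-treated with 10 µM MMS; potency means the concentration at half of the fitted maximal effect; viability read 16 h after compound addition; on the % scale 0 is the no-effect control and ±100 the full control effect; nearly all actives have a fitted effect of over 60% in size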
Cell viab unstim – qHTS screen for small molecules that inhibit ELG1-dependent DNA repair: Hit Confirmation with Unstimulated Viability Assay. shares compounds with ELG1 DNA repair. cell viability counter-screen, unstimulated, luminescence. Potency, µM (series often up to 45.9 µM), for the others: at the top dose activity change, negative = loss of viability, most hits filed as cytotoxic. 900 tested, 8% active. AID 624252, 2012;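 further: potency means the concentration at half of the fitted maximal effect; compound exposure lasted 16 hours before reading; on the % scale 0 is the no-effect control and ±100 the full control effect; nearly all actives have a fitted effect of over 55% in size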
FLuc enzyme – qHTS screen for small molecules that inhibit ELG1-dependent DNA repair: Hit Confirmation in Biochemical Luciferin Assay. 350 tested, 10% active. Potency, µM (doses to about 57.5 µM), inactives show at the highest dose activity, negative = inhibition, usual class: inhibitors. shares compounds with ELG1 DNA repair. purified firefly luciferase, luminescence counter-screen. AID 624253, 2012; further: potency means the concentration at half of the fitted maximal effect; on the % scale 0 is the no-effect control and ±100 the full control effect
Active calls of the source: *; ! = repeats disagree. Sampled rows, rich in hits. Any-hit rate of the full collection: about 2.3%. Unless noted, the call rests on the fitted dose curve; in most records, active means well fitted curve in the direction sought with a large enough effect; inconclusive means small, poorly fitted or top-dose-only effect, or another doubt; inactive means no such curve, though single readings can be large; an effect the other way counts as inactive or inconclusive.

How did COCCCNS(=O)(=O)c1ccc(N2CCCCS2(=O)=O)cc1 do in these assays?
FUS yeast rescue: inactive

What do the screens show for `N#C/C(=C(/O)c1ccc([N+](=O)[O-])cc1)c1nc2ccccc2[nH]1`?
ELG1 DNA repair: -1.8%; TRPV1 ag: -1.3; Giardia kill: -25.1; FUS yeast rescue: inactive; TRPV1 potentiator: -8.3

What do the screens show for `Cc1onc(-c2ccccc2)c1C(=O)OCC(=O)Nc1ccc2c(c1)OCO2`?
ELG1 DNA repair: -22.3%; TRPV1 ag: 1.8; Giardia kill: 22.3; FUS yeast rescue: inactive; TRPV1 potentiator: 12.3

What do the screens show for `O=c1c([N+](=O)[O-])c(N2CCOCC2)c2ccccc2n1Cc1ccccc1`?
ELG1 DNA repair: -4.5%; TRPV1 ag: -0.8; Giardia kill: -13.8; FUS yeast rescue: inactive; TRPV1 potentiator: -13.7

What do the screens show for `Cc1ccc(N(C)C(=O)c2cc(S(=O)(=O)N3CCCCC3)c[nH]2)cc1`?
ELG1 DNA repair: 3.66µM*; TRPV1 ag: inconclusive; Giardia kill: 15.6; FUS yeast rescue: inactive; TRPV1 potentiator: -36.6; ELG1 Luc conf: inconclusive; ELG1-Luc MMS: 3.3%; ELG1 5-FU: -4.9%; ELG1 MMS viab: -4.4%; Cell viab unstim: -14.1%

Results for Cc1[nH]nc2ncc(C(=O)c3ccccc3O)cc12 ?
ELG1 DNA repair: 2.51µM*; TRPV1 ag: -0.2; Giardia kill: 3.4; FUS yeast rescue: 12.6µM*; TRPV1 potentiator: -2.0; ELG1 Luc conf: 3.53µM*; ELG1-Luc MMS: 9.96µM*; ELG1 5-FU: inconclusive; ELG1 MMS viab: inconclusive; Cell viab unstim: -7.8%

How did O=C(Nc1ccc(-c2csc(Nc3ccccc3)n2)cc1)c1cccc(C(F)(F)F)c1 do in these assays?
ELG1 DNA repair: inconclusive; TRPV1 ag: -1.1; Giardia kill: 3.0; FUS yeast rescue: inactive; TRPV1 potentiator: -37.3

What do the screens show for `CC(=O)c1c(C)n(-c2ccc(Br)cc2)c2ccc(O)cc12`?
ELG1 DNA repair: -14.5%; TRPV1 ag: 1.9; Giardia kill: 1.8; FUS yeast rescue: inactive; TRPV1 potentiator: 13.5

Results for COc1ccc(CCNC(=O)C(=O)Nc2ccc(C)cc2)cc1OC ?
FUS yeast rescue: inactive

How did Cc1cc(C(=O)CSc2nc(N)cc(=O)[nH]2)c(C)n1-c1ccc(OC(F)F)cc1 do in these assays?
ELG1 DNA repair: inconclusive; TRPV1 ag: 3.4; Giardia kill: 7.7; FUS yeast rescue: inactive; TRPV1 potentiator: -8.8; ELG1 Luc conf: -6.1%; ELG1-Luc MMS: 1.58µM*; ELG1 5-FU: -15.7%; ELG1 MMS viab: 1.58µM*; Cell viab unstim: inconclusive

How did Cc1cc2cc(NC(=O)c3ccco3)ccc2[nH]1 do in these assays?
ELG1 DNA repair: inconclusive; TRPV1 ag: -1.9; Giardia kill: -9.3; FUS yeast rescue: inactive; TRPV1 potentiator: 5.9

Results for NS(=O)(=O)c1ccc(NC(=O)c2ccc3c(c2)OCO3)cc1 ?
ELG1 DNA repair: 19.5%; TRPV1 ag: inconclusive; Giardia kill: 12.9; FUS yeast rescue: inactive; TRPV1 potentiator: -17.0

What do the screens show for `COc1ccccc1NC(=O)Nc1ccnn1C1CCN(C(=O)C2CCOC2)CC1` (stereo not drawn)?
FUS yeast rescue: inactive

What do the screens show for `Cc1ccc(NC(=O)C2CCCN(c3nnc(-n4c(C)ccc4C)s3)C2)c(C)c1` (stereo not drawn)?
FUS yeast rescue: inactive

Results for O=C(NC1CCCC1)c1cc(-c2cccs2)on1 ?
ELG1 DNA repair: inconclusive; TRPV1 ag: 16.1; Giardia kill: -9.2; FUS yeast rescue: inactive; TRPV1 potentiator: -0.4; Cell viab unstim: -11.8%

What do the screens show for `CC(=O)c1ccc(NC(=O)c2noc3c2CSc2ccccc2-3)cc1`?
FUS yeast rescue: inactive

How did CN(c1ccccc1)S(=O)(=O)c1cccc(C(=O)NNC(=O)c2ccccc2)c1 do in these assays?
ELG1 DNA repair: inconclusive; TRPV1 ag: 1.3; Giardia kill: 13.7; FUS yeast rescue: inactive; TRPV1 potentiator: 8.9

What do the screens show for `Cc1ccc(-n2c(=O)c3c(c4cc(C)ccc4n3C)n(CC(=O)NCc3ccccc3)c2=O)cc1`?
FUS yeast rescue: inactive

What do the screens show for `O=C1CN(C(=O)c2ccc(S(=O)(=O)N3CCCC3)cc2)C(c2ccccc2)c2cc(F)ccc2N1` (stereo not drawn)?
FUS yeast rescue: inactive

What do the screens show for `CCN(CC)c1ccc2nc3ccc(N)cc3[n+](-c3ccccc3)c2c1`?
ELG1 DNA repair: inconclusive; TRPV1 ag: -5.9; Giardia kill: -18.0; TRPV1 potentiator: -7.0

What do the screens show for `N#Cc1c(-n2ncnc2-c2cccc(Cl)c2)sc2c1CCCCC2`?
FUS yeast rescue: inactive
